# In all, about 13,000 compounds went through this assay and about 3,200 (25%) showed an effect of 50% or more. Some of the results follow.
# Test system: P. falciparum stage V gametocytes
# Parameters: BacTiter-Glo ATP luminescence viability of purified stage V gametocytes in 384-well plates, per cent inhibition versus DMSO
# Conditions: 48 h, 5 µM; inhibitor
row,Compound,% Inhibition [%]
1,Cc1ccc(Nc2nccc(N(C)c3ccc4c(c3)nc(NC(=O)Cc3ccc(Cl)c(Cl)c3)n4C)n2)cc1S(N)(=O)=O [TCMDC-141965],-9.254
2,CN(C)CCCNc1ncnc2c1[nH]c1ccc(Cl)cc12 [TCMDC-124579],36.17
3,CCOC(=O)c1c(CCc2ccc(C(F)(F)F)cc2)nc2c(c1-c1ccc(C(=O)N[C@@H](C)c3ccncc3)cc1)C(=O)N1CCC[C@@H]21 [TCMDC-138612],6.02
4,CC(Cc1ccc(C(=O)OC(c2ccccc2)c2ccccc2)cc1)NCC(O)c1ccccc1 (stereo not drawn) [TCMDC-131546],37.45
5,CCOC(=O)c1cc(Cl)cc(Cl)c1OCCCON1C(N)=NC(N)=NC1(C)C [TCMDC-131703],21.46
6,O=C(Nc1cccc(-c2ccc(-c3nc4cc(F)ccc4[nH]3)s2)c1)c1ccncc1 [TCMDC-136968],-9.65
7,COc1ccc(F)cc1-c1ccc(C(=O)N2CCCN(c3ccc(C#N)cn3)CC2)cc1 [TCMDC-133385],2.781
8,CC(=O)Nc1sc(C)c(C)c1CN1CCc2ccccc2C1 [TCMDC-124498],-41.39
9,CCOC(=O)[C@H](Cc1cccc2ccccc12)NC(=O)[C@H](CCC(=O)OC(C)(C)C)NC(=O)c1ccc(N(C)Cc2cnc3nc(N)nc(N)c3n2)cc1 [TCMDC-137288],41.06
10,Fc1ccc2[nH]cc(CCN3CCC(CNCc4ccccc4)CC3)c2c1 [TCMDC-131984],53.36
11,CCN(CC)CCON=Cc1cc(C)c2[nH]c3ccc(OCc4ccccc4)cc3c2c1C [TCMDC-132058],-17.27
12,CCOC(=O)c1ccc(NC(=O)Nc2ccc(-c3cccc(-c4nc5ccccc5[nH]4)c3)cc2)cc1 [TCMDC-133270],-42.41
13,O=C(NCc1cccc2ccccc12)c1ccc(CNC2CCN(Cc3ccccc3)CC2)cc1 [TCMDC-140789],-3.964
14,CCCCCc1cc(O)c2c(c1)OC(C)(C)CC2C1=CCN(Cc2cnc3ccccc3c2)CC1 (stereo not drawn) [TCMDC-131418],-11.08
15,O=C(Nc1cccnc1)c1cc(C(=O)Nc2cccnc2)cc([N+](=O)[O-])c1 [TCMDC-125067],-34.07
16,C=CCc1ccc(C[C@H](NC(=O)OC(C)(C)C)C(=O)OC)cc1 [TCMDC-138140],103.3
17,CCC(C)(C)c1ccc(OCCCC(=O)Nc2ccc(Cl)c([N+](=O)[O-])c2)c(C(C)(C)CC)c1 [TCMDC-125721],-38.1
18,O=C(Cc1cccs1)NCC(c1ccccc1Cl)c1c[nH]c2ccccc12 (centres unmarked) [TCMDC-125062],59.09
19,CC1CCCCC1N(C)C1CCN(CCCNC(=O)C=Cc2cccc(C(F)(F)F)c2)CC1 (centres unmarked) [TCMDC-124443],53.92
20,O=C(c1cc(C(=O)Nc2ccccc2)c(=O)n(-c2ccccc2)c1)c1cc(Cl)ccc1O [TCMDC-124511],30.05
21,CCCCCN1CCCC1CNS(=O)(=O)c1cccc(C(=O)Nc2cccc(C(F)(F)F)c2)c1 (centres unmarked) [TCMDC-133686],-82.32
22,Fc1cccc(C=NNc2ccnc3cc(Cl)ccc23)c1 [TCMDC-123966],-20.4
23,CCCCCCCC1CC(CC(=O)Nc2ccnc3ccc(OC)cc23)CN1 (stereo not drawn) [TCMDC-139305],20.34

row,Compound,% Inhibition [%]
1,O=[N+]([O-])c1cccc(CNC2CCN(Cc3ccc(-c4ccccc4)cc3)CC2)c1 [TCMDC-141203],57.53
2,CC(C)CNCc1cccc(-c2cccc(CN(C(=O)c3cccs3)C3CCN(Cc4ccccc4)CC3)c2)c1 [TCMDC-140565],96.32
3,Cc1ccc2nc(C)cc(NC(=O)Nc3ccc(N(C)C)cc3)c2c1 [TCMDC-140108],-84.19
4,CC(C)(C)c1ccc(OC(=O)c2ccc(NC(=O)N[C@@H](Cc3ccc(O)cc3)C(=O)NC3CCN(Cc4ccc(O)cc4)C3)cc2)cc1 (stereo partly drawn) [TCMDC-135359],23.01
5,CC(C)(C)C(Cn1ccnc1)NCc1cn[nH]c1-c1ccc(-c2ccccc2)cc1 (stereo not drawn) [TCMDC-124639],18.54
6,CC(C)(C)c1ccccc1SC1=C(O)CC2(CCNCC2)OC1=O [TCMDC-140973],16.85
7,Cn1cc(C2CCN(CCCCNC(=O)c3sc(-c4ccc(C(F)(F)F)cc4)nc3CO)CC2)c2ccccc21 [TCMDC-138778],-59.88
8,CC1c2cccc(O)c2CCN1CCc1ccc(Cl)c(Cl)c1 (stereo not drawn) [TCMDC-138976],-24.59
9,CC(c1cccc(Nc2nccc(-c3c(-c4cccc(NC(=O)c5c(F)cccc5F)c4)nn4ncccc34)n2)c1)S(C)(=O)=O (stereo not drawn) [TCMDC-135696],-68.26
10,Cn1nccc1C(=O)NCCNCc1cccc(-c2ccc(-c3nc4cc(C(F)(F)F)ccc4[nH]3)s2)c1.O=C(O)C(F)(F)F [TCMDC-133010],8.568
11,CN1CCC(NCc2cccc(-c3ccc(S(=O)(=O)NCCN4CCCC4)c(F)c3)c2)CC1 [TCMDC-132222],88.17
12,Cc1cc(NCCC(=O)NCc2cccc(F)c2)nc(Nc2ccccc2)n1 [TCMDC-134730],9.488
13,O=C(Nc1nc2cc(S(=O)(=O)NCCCN3CCOCC3)ccc2n1CCCn1ccnc1)c1ccc(Cl)cc1 [TCMDC-141624],31.25
14,CC(C)NCc1ccc(-c2ccc(CN3CCCC(c4ccccc4)C3)cc2)c(C(=O)NC2Cc3ccccc3C2)c1 (stereo not drawn) [TCMDC-134700],9.317
15,Cc1cc2nc(-c3ccc(OCC(=O)NCc4cccc(C(F)(F)F)c4)cc3)[nH]c2cc1C [TCMDC-140439],-1.946
16,O=S(=O)(Nc1ccc(CCN2CCC(N3CCCCC3)CC2)cc1)c1ccccc1C(F)(F)F [TCMDC-134080],79.99
17,Cc1ccc(C(=O)c2oc3ccc4c(C)cc(=O)oc4c3c2C)cc1 [TCMDC-125583],-7.355
18,NCc1ccc(-c2ccc3c(N)nccc3c2)cc1 [TCMDC-133718],107.3
19,CCCC(CNC(=O)c1cc2c(Cl)cc(Cl)cc2[nH]1)CNc1cc(=O)c2ccccc2[nH]1 (centres unmarked) [TCMDC-140519],-10.38
20,C#CC(C)(CO)N1CCCC1 (centres unmarked) [TCMDC-131372],-4.555
21,CN1N=C2c3ccccc3CCC2C1c1ccc(C#N)cc1 (centres unmarked) [TCMDC-123771],-59.69
22,O=C(Nc1ccc(-c2nc3ccccc3[nH]2)cc1)c1ccc(Cl)c([N+](=O)[O-])c1 [TCMDC-125730],2.294
23,CCC(C)(C)c1ccc(OCC(O)CN2CCCCC2)c(C(C)(C)CC)c1 (stereo not drawn) [TCMDC-123833],2.758

row,Compound,% Inhibition [%]
1,CN(C)c1cccc(-c2cnc3ccc(NCc4cccc(Cl)c4)nn23)c1 [TCMDC-136673],81.33
2,CCN(CCCN1CCCCC1)c1cc(C)nc(Nc2ccc(C(F)(F)F)cc2)n1 [TCMDC-132435],28.95
3,COc1ccc(C(=O)Nc2ccc(Cl)cc2C(=O)Nc2ccncc2)cc1 [TCMDC-123739],84.9
4,N#Cc1cc(C(=O)c2cc(Cl)ccc2O)cn(-c2cc(Cl)cc(Cl)c2)c1=O [TCMDC-125188],-6.306
5,COc1ccc2nccc([C@@H](O)CN3CCC(NCc4nc5cc(F)ccc5o4)CC3)c2c1 [TCMDC-140783],-5.365
6,Nc1c2ccccc2nc2cc(C(F)(F)F)ccc12 [TCMDC-142006],51.79
7,Cc1[nH]c(C)c(-c2ccc(CCc3ccc(F)cc3F)cc2)c(=O)c1Cl [TCMDC-135462],72.17
8,CCCN(c1ccc(C(F)(F)F)cc1[N+](=O)[O-])S(=O)(=O)C(c1ccccc1)c1ccc(C(F)(F)F)cc1[N+](=O)[O-] (centres unmarked) [TCMDC-132114],11.09
9,CC(C)(C)c1cc(C(=O)N2CCN(c3ncccc3C(F)(F)F)CC2)n(Cc2ccccc2)n1 [TCMDC-134142],2.354
10,CCOC(=O)c1c(C)noc1Nc1ccc(OC)cc1 [TCMDC-131521],-6.953
11,CCN(CC)CCN(Cc1ccc(-c2ccc(C(F)(F)F)cc2)cc1)C(=O)Cn1c(CCc2ccc(F)c(C#N)c2)nc(=O)c2ccccc21 [TCMDC-140957],85.6
12,O=C(/C=C/c1ccc(Cl)c(Cl)c1)NCCCCCN1CCCN(C(=S)Nc2cccc(Cl)c2)CC1 [TCMDC-135894],9.594
13,N#Cc1ccc(N(CCOc2ccc(Cl)c(Cl)c2)Cc2ccccc2C(F)(F)F)cc1C(F)(F)F [TCMDC-132795],-20.83
14,O=C(NC1CCC1)C1CCN(C(c2ccccc2)c2cc(F)cc(F)c2)CC1 (stereo not drawn) [TCMDC-135514],-3.594
15,O=C(C=Cc1ccc(Cl)c(Cl)c1)NCCCCCN1CCC(CCNS(=O)(=O)c2ccc(Br)cc2)CC1 [TCMDC-139586],95.36
16,COc1ccc2nccc(NCC3(O)CCC(NCc4cc5c(cn4)OCCO5)CC3)c2n1 (centres unmarked) [TCMDC-134312],-33.45
17,O=C(/C=C/c1ccc(Cl)c(Cl)c1)NCCCCCN1CCC(NC(=O)Nc2cc(Cl)cc(Cl)c2)CC1 [TCMDC-135727],-63.17
18,CC(=O)Nc1ncc(C(=O)Nc2cccc(-c3ccc(-c4nc5ccc(C(F)(F)F)cc5[nH]4)cc3)c2)s1 [TCMDC-136921],-28
19,Cc1cc(N[C@@H](Cc2ccccc2)C(=O)NCCc2ccccc2)nc(NCCc2cccs2)n1 [TCMDC-134874],14.35
20,NCc1ccc(CNCc2cccc(-c3ccc(-c4nc5cc(C(F)(F)F)ccc5[nH]4)cc3)c2)cc1 [TCMDC-132811],93.89
21,O=C(NCCNc1ccnc(Nc2ccc(F)cc2)n1)c1cc2ccccc2s1 [TCMDC-133637],-20.49
22,CC(C)NCC(=O)Nc1cccc(C(=O)Nc2cccc(C(F)(F)F)c2)c1 [TCMDC-124878],70.58
